Assay results reported in PubChem BioAssay AID1963315 (National Center for Advancing Translational Sciences (NCATS), 2024).
Results filed as inconclusive are left out. Unmarked numbers belong to inactive results. Active and inactive are the calls of the source. The call rests on the fitted dose curve.

Target: Tyrosine-protein kinase ABL1 (Homo sapiens) (UniProt P00519)
Test: ABL1 kinase (ABL1-N-HiBiT) SDR gain of signal screen
Conditions: Purified ABL1-N-HiBiT enzyme, Nano-Glo HiBiT luminescence, 30 min compound incubation; series mostly up to 32.9 µM; activity change, gain of signal: at the top concentration
From the text: National Center for Advancing Translational Sciences (NCATS),
National Institute of Health (NIH), Maryland
Discovery and optimization of novel protein-binding ligands underlies many of the methods and applications of biology, drug discovery, clinical diagnostics, and environmental toxicology. Assays for detecting the interaction of, for example, a molecule with a macromolecular target also referred to here as the target of interest (TOI) is dependent on a compatible output technology. Depending on the nature and knowledge surrounding the TOI, whether a receptor, enzyme, regulatory subunit or scaffold, or a sequence-defined nucleic acid folded into a complex tertiary structure, assay strategies can vary widely.
Here we exploit ligand-biased changes in the structural dynamics of the target protein to control reporter alpha complementation allowing a non-competitive, non-functional, non-separation measure of ligand-target interaction.
Secondly, we show the specificity and sensitivity of the SDR for the Abelson tyrosine kinase (ABL1) compared to the serine/threonine protein kinase A, using an enriched chemical library of 128 compounds selected, in part, for activity annotated with ABL1 kinase activity using the Pharos database (3).
(1) A. S. Dixon et al., NanoLuc Complementation Reporter Optimized for Accurate Measurement of Protein Interactions in Cells. ACS Chem Biol 11, 400-408 (2016).
Chemistry & Biology, 19, 1060 - 1072 (2012).
(3) K. J. Kelleher et al., Pharos 2023: an integrated resource for the understudied human proteome. Nucleic Acids Res 51, D1405-D1416 (2023).
PROTOCOL TABLE (as described by Inglese J, Shamu CE and Guy RK. 2007)
SEQUENCE No. (e.g., 1, 2, 3, etc.); […] (e.g., C. elegans, Compounds, Incubation, Read, etc.); VALUE and DESCRIPTION.
1. Reagent. Dispense 4 uL ABL1-N-HiBiT enzyme per well at a final enzyme concentration of 10 nM in buffer without ATP (SDR assay) into columns 2-48 of four replicate Greiner 1536-well white, solid bottom high base, medium plates per assay. Dispense respective buffer without enzyme at 4 uL/well in column 1 of assay plates using BioRaptr 2.
2. Compounds. Library compounds added at 23 nL/well by pin transfer. DMSO neutral control and imatinib positive control added at 25 nL/well, transfer by Mosquito dispenser.
3. Incubation. Incubate enzyme and compounds at room temperature for 30 min, protected from light.
4. Reagent. (SDR assay) Add 3 uL/well of Nano-Glo HiBiT reagent (Promega) to assay plates with or without ATP.
5. Incubation. (SDR assay) Incubate enzyme solution and HiBiT reagent at room temperature for 10 min, protect from light.
6. Detector. (SDR assay) Luminescence measured using CCD-based camera (ViewLux) with settings as follows: Exposure, 1 sec; Gain, High; Speed, Slow; Binning, 2X.
Inglese J, Shamu CE and Guy RK, Reporting data from high throughput screening of small molecule libraries, Nature Chemical Biology, 2007, 3(8): 438-441. doi.org/10.1038/nchembio0807-438.

Chain of Tyrosine-protein kinase ABL1 (Homo sapiens) (P00519 whole entry, looked up): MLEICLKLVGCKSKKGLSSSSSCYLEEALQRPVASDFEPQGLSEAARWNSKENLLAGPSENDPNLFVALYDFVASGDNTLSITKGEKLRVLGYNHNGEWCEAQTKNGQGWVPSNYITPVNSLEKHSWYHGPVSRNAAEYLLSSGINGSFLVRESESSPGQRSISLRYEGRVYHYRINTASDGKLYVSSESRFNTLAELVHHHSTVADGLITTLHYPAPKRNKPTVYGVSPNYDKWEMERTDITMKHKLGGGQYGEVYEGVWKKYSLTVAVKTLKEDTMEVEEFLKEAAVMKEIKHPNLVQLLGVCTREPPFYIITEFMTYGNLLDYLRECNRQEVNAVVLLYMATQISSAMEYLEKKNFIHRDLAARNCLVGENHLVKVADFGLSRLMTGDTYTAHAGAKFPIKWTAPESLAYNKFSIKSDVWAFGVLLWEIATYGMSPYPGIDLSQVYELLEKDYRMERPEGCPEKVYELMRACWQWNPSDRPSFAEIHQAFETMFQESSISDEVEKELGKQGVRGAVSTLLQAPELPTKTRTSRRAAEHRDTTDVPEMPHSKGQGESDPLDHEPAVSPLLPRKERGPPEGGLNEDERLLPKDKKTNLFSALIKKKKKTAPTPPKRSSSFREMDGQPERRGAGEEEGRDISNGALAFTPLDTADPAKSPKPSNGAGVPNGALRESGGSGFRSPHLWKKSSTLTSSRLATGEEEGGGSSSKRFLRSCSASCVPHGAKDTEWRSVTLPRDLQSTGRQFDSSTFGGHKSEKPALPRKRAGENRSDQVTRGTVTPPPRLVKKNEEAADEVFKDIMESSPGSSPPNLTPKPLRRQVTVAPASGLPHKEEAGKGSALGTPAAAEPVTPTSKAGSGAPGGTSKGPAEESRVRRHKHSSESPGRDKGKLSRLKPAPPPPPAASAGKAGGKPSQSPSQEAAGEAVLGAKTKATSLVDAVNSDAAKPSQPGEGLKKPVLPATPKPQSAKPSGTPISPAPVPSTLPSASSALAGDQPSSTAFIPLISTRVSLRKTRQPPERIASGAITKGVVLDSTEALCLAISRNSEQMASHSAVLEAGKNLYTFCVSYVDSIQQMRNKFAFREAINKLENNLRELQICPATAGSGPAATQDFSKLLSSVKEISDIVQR

| SMILES | activity change, gain of signal [%] | Potency |
| --- | --- | --- |
| O=C(NCCCNc1nc(Nc2ccc(N3CCOCC3)cc2)ncc1C1CC1)C1CCC1 | -15.7 | – |
| Cc1[nH]nc2ccc(-c3cncc(OC[C@@H](N)Cc4c[nH]c5ccccc45)c3)cc12 | -23 | – |
| C/C(O)=C(\C#N)C(=O)Nc1cc(Br)ccc1Br | -83.3 | – |
| O=[N+]([O-])O[C@H]1CO[C@H]2[C@@H]1OC[C@H]2O[N+](=O)[O-] | 8.76 | – |
| CCNC(=O)C[C@@H]1N=C(c2ccc(Cl)cc2)c2cc(OC)ccc2-n2c(C)nnc21 | 7.17 | – |
| N#Cc1cn([C@@H]2O[C@H](CO)[C@H](O)[C@@H]2O)c2ncnc(N)c12 | – | 6.05 µM (active) |
